High-throughput results as filed in PubChem.
Hits are enriched below; roughly 2.5% of the tested compounds scored in any of these assays.
Rce1 inhib – inhibitors of yeast Ras-converting enzyme | Q03530 | 290,000 tested, 0.27% active | AID 2563 | yeast membranes, quenched prenylated peptide cleavage fluorescence | calls only;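 active = fall in fluorescence gain of 50% or more versus controls, with final raw signal at or below 3038400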;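 also: plate controls were neutral control wells for no effect and wells lacking membranes for full effect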
MEKK2 mut-MEK5 – signal of MEK5 binding to mutant human MEKK2 PB1 domain; bead flow cytometry, Alexa488-MEK5 binding to MEKK2 mutant; percent response, % at 10 µM; 290,000 tested, 0.35% active; AID 1530; in the data active = percent response above about 24%, passing the limit was not always enough
MEKK2wt PB1 HTS – raises or lowers MEK5 binding to wildtype human MEKK2 PB1 domain; 290,000 tested, 1.1% active; bead flow cytometry, Alexa488-MEK5 binding to MEKK2 WT; actives lie on both sides; binding response (% of control), % at 10 µM; in the data active = binding response below about 67% or above about 130%
MEKK3 PB1 HTS – raises or lowers MEK5 binding to the human MEKK3 PB1 domain. binding response (% of control), % at 10 µM. bead-based flow cytometry, Alexa488-MEK5 binding to MEKK3; actives lie on both sides; 0 = blocked by unlabeled MEK5, 100 = vehicle. 290,000 tested, 1.4% active;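 active = binding response more than 3 SD above or below the average of its plate-row segment, actives on both sides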;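 also: Alexa488 bead fluorescence after subtracting the streptavidin-only scavenger bead signal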
Target sequence (Q99759 whole entry, looked up, the tested form may be a part): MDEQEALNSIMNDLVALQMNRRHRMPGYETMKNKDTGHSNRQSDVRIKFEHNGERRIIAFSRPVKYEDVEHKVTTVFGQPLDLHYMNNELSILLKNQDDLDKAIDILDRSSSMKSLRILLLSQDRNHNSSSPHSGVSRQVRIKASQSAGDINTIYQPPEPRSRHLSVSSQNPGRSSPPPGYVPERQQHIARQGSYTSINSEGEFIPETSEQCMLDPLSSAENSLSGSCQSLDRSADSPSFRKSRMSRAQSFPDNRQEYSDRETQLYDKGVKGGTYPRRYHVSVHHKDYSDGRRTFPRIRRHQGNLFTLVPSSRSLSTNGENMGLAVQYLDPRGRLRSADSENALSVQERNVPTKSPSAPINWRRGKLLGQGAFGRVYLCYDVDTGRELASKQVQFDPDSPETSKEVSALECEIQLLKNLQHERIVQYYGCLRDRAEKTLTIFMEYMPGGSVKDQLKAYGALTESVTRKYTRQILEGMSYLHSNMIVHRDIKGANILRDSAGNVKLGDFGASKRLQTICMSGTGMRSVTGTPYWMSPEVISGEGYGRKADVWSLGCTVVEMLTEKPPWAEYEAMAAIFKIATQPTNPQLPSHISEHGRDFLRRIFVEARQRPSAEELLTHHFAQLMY
UBC13 inh – human UBC13 polyubiquitination inhibition. AID 485273. 330,000 tested, 0.47% active. UBC13 polyubiquitin chain formation, TR-FRET. inhibition, % at 20 µM; in the data active = inhibition above about 45%, passing the limit was not always enough
MEKK2wt confirm – raises or lowers MEK5 binding to wildtype human MEKK2, retest | shares compounds with MEKK3 PB1 HTS | bead flow cytometry, Alexa488-MEK5 binding to MEKK2 WT; actives lie on both sides | binding response (% of control), % at 10 µM | 5,900 tested, 2.4% active; in the data active = binding response below about 16% or above about 210%; inactive = in between
MEKK2mut-MEK5 – signal of MEK5 binding to mutant human MEKK2, retest. shares compounds with MEKK3 PB1 HTS. bead flow cytometry, Alexa488-MEK5 binding to MEKK2 mutant. percent response, % at 10 µM. 5,900 tested, 2% active. AID 1893; in the data active = percent response mostly above about 71%, no sharp cut-off; inactive = mostly below about 38%;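 also: higher means compound restores mutant binding toward wildtype level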
MEKK3-MEK5 inh – confirmation of inhibitors of MEK5 binding to human MEKK3; shares compounds with MEKK3 PB1 HTS; bead flow cytometry, Alexa488-MEK5 binding to MEKK3; active compounds read low; binding response (% of control), % at 10 µM; 5,900 tested, 1.8% active;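 active = binding response below 72% of control, or above a set upper limit, though filed actives all read lower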;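 also: 100% = DMSO only wells and 0% = binding blocked by excess unlabeled MEK5; lower values mean stronger disruption of MEK5 binding to MEKK3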
* marks the source's active call; other numbers are inactive results; i = inactive; nt = no result shown; [ ] = remark or other dose.

SMILES | Rce1 inhib | MEKK2 mut-MEK5 | MEKK2wt PB1 HTS | MEKK3 PB1 HTS | UBC13 inh | MEKK2wt confirm | MEKK2mut-MEK5 | MEKK3-MEK5 inh
O=C(Nc1cccc(-c2csc(Nc3ccc(Cl)cc3)n2)c1)c1cccc(C(F)(F)F)c1 | i | 9 | 96 | 123* | -30 | 117 | 0 | 106
O=C(Cn1cc(C(F)(F)F)cc(Cl)c1=O)NCCc1ccccc1 | i | 0 | 108 | 135* | 2 | 103 | 2 | 102
Cc1ccccc1OCC(=O)Nc1ccc(S(=O)(=O)Nc2ccccn2)cc1 | i | 0 | 109 | 136* | 1 | 96 | 1 | 100
O=c1oc2cc(O)ccc2cc1-c1nc2c(s1)CCc1ccccc1-2 | nt | -7 | 82 | 91 | nt | nt | nt | nt
CCOC(=O)[C@H]1[C@H]2COc3ccc(OC)cc3[C@H]2N2C(=O)CNC(=O)[C@@]12C | nt | nt | nt | nt | -4 | nt | nt | nt
CN(C)CCCNc1cc(-c2ccccc2)nc2cc(-c3cccc(F)c3)nn12 | i | 40* | 192* | 108 | 42 | 179 | 35 | 105
COc1ccc(NC(=O)c2nc[nH]c2C(=O)N[C@@H](C)C(=O)OC(C)(C)C)cc1 | i | -7 | 101 | 82*[inhibitor] | 7 | 88 | -9 | 89
O=C(O)c1cc(O)ccc1NC(=O)C(c1ccccc1)c1ccccc1 | i | 1 | 102 | 99 | 9 | nt | nt | nt
N#C/C(=C\C1=C(N2CCOCC2)C(=C\c2ccc(Cl)cc2)/CC1)C(=O)Nc1ccccc1F | i | -9 | nt | 7.0*[inhibitor] | nt | 72 | -19 | 73
CC1=C(c2ccccc2)SC2=NCCN21 | i | 9 | 108 | 107 | 1 | nt | nt | nt
CN(C)C(CNC(=O)c1cccc(S(=O)(=O)NCc2ccccc2)c1)c1ccccc1 (configuration not stated) | nt | nt | nt | nt | 15 | nt | nt | nt
Cc1ccc(-c2nc3sc4c(c3c(=O)n2N)CCCC4)cc1 | i | -28 | 66 | 56*[inhibitor] | 9 | 106 | -2 | 99
Cc1ccc(CN2CCC(CNC(=O)C3CCCN(c4ncnc5c4nc4n5CCCCC4)C3)CC2)cc1 (configuration not stated) | i | 9 | 108 | 96 | 34 | nt | nt | nt
Cc1ccsc1/C=N/NC(=O)C1CC(=O)N(c2ccc(F)cc2)C1 (configuration not stated) | i | -3 | 94 | 94 | 3 | nt | nt | nt
CCCn1c(SCC(=O)N2c3ccccc3Sc3ccccc32)nc2c1c(=O)n(C)c(=O)n2C | i | -6 | 89 | 94 | -2 | nt | nt | nt
CC1CCCCC1NC(=O)CO/N=C/c1ccccc1OC(F)F (configuration not stated) | i | -2 | 94 | 71*[inhibitor] | -5 | 104 | 3 | 106
COc1ccc(OC)c(CNn2c(-c3cccc(C)c3)nc3ccccc3c2=O)c1 | i | -21 | 0.0*[inhibitor] | 1.0*[inhibitor] | 7 | 106 | 3 | 106
CC(=O)c1ccc(N2CCN(C(=O)/C=C/c3cccs3)CC2)cc1 | i | -1 | 101 | 110 | -1 | nt | nt | nt
Cc1cc(C)c[n+](-c2[nH]c(=O)sc2/C=N/NC([S-])=Nc2ccccc2)c1 | i | 1 | 109 | 136* | -17 | 98 | -6 | 97
C#CCOCCOCCOCCNc1nc(N2CCN(C(=O)[C@H](CCC(=O)O)n3cc(C(N)CC(C)C)nn3)CC2)nc(N2CCN(C(=O)[C@H](Cc3ccc(O)cc3)n3cc(C(N)CC(C)C)nn3)CC2)n1 (some centres not stated) | i | 9 | 110 | 105 | 2 | nt | nt | nt
NC(=O)c1cccnc1Oc1ccc(Cl)cc1 | i | -11 | 90 | 90 | 7 | nt | nt | nt
O=C(COC(=O)C1(c2cccc(F)c2)CCCC1)NCc1ccc2c(c1)OCO2 | i | 0 | 106 | 132* | 3 | 104 | -2 | 99
O=C(NCCNC(=O)c1ccc(Cl)cc1Cl)c1cnccn1 | i | 3 | 107 | 104 | 1 | nt | nt | nt
